# Source: PubChem BioAssay (Tox21)
# Several values for one entry are separate records, joined by “and”; a condition that tells them apart may be missing. Equal values may be shown once. Inconclusive results are not listed. A call without a number means that no potency is given here. Some compounds were tested as several samples or in several runs, with calls that do not always agree. Activity calls are given as the source filed them. Unless noted, calls come from the whole dose curve; as a rule, active = well fitted curve in the direction sought with a large enough effect in the repeat runs; inconclusive = weak or mixed curves; inactive = no such curve, though single readings can be large; an effect the other way counts as inactive or inconclusive.
# What was measured:
# [1] = qHTS assay to identify small molecule agonists of the RXR signaling pathway - cell viability counter screen (AID 1159529); note: nearly all actives have a fitted effect of over 50% in size; note: potency is the fitted concentration of half-maximal effect
# Method in brief: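 CellTiter-Glo luminescence gave viability in the wells also read for beta-lactamase. Cells (RXR-alpha-UAS-bla HEK 293T, 2% charcoal-stripped FBS medium) had 5 hr plating, then 16 hr compound exposure at 37 C; tetraoctyl ammonium bromide served as positive control.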
# [2] = qHTS assay to identify small molecule antagonists of the retinoid acid receptor (RAR) signaling pathway - cell viability counter screen (AID 1159551); note: nearly all actives have a fitted effect of over 35% in size; note: potency is the fitted concentration of half-maximal effect
# Method in brief: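 Measured by luminescent ATP detection, viability reflects C3RL4 cells treated 6 h at 37 C with test chemicals in the presence of 1 uM (final) retinol.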
# [3] = qHTS assay to identify small molecule antagonists of the retinoic acid receptor (RAR) signaling pathway (AID 1159552; note: nearly all actives have a fitted effect of over 50% in size; note: potency is the fitted concentration of half-maximal effect)
# Method in brief: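 Luminescent RARE reporter read-out in C3RL4 cells: 6 hr co-treatment at 37 C of test compounds with retinol at 1 uM final. Cells plated overnight beforehand; luciferase reagent incubated 30 min at room temperature before reading.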
# [4] = qHTS assay to identify small molecule agonists of the retinoic acid receptor (RAR) signaling pathway (AID 1159553); conditions: C3RL4 RARE luciferase reporter, agonist, 6 h; activation: at 73.3 µM (top of the series) unless noted; note: potency is the fitted concentration of half-maximal effect
# Method in brief: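 6 hr compound exposure (DMSO vehicle) of overnight-plated C3RL4 RARE-luc cells at 37 C; luminescence quantified after 30 min RT with luciferase reagent.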
# [5] = qHTS assay to identify small molecule antagonists of the estrogen related receptor (ERR) signaling pathway from Tox21 library - cell viability counter screen (AID 1224834); note: nearly all actives have a fitted effect of over 30% in size; note: potency is the fitted concentration of half-maximal effect
# Method in brief: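 Seeded ERR cells were rested 6 h at 37 C/5% CO2 before compounds, positive and negative controls or DMSO were added. Incubation continued for 17.5 h, and viability was then quantified by CellTiter-Fluor fluorescence.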
# [6] = biological target: Luciferin 4-monooxygenase (Photinus pyralis) (UniProt P08659); experiment: qHTS assay to identify small molecule inhibitors of firefly luciferase (AID 1224835); note: nearly all actives have a fitted effect of over 25% in size; note: potency is the fitted concentration of half-maximal effect
# Sequence of Luciferin 4-monooxygenase (Photinus pyralis) (P08659 whole entry, looked up): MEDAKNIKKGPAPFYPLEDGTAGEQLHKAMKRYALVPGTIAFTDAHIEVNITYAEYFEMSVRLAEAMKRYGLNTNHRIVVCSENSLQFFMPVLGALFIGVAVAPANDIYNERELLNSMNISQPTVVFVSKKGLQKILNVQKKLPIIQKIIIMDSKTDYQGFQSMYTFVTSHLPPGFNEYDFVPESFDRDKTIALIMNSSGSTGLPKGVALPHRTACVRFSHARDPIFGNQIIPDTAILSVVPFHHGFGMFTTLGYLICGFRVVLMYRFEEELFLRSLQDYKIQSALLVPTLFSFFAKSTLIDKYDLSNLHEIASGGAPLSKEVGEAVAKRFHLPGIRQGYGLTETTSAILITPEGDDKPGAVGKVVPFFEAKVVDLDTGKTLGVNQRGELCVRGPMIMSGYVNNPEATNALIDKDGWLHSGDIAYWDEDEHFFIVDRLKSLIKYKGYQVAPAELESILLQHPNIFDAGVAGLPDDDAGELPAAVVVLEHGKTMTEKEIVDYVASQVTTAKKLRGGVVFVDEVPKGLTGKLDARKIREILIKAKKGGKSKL
# Method in brief: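 Quantitative HTS format; KM concentrations of both substrates. Purified P. pyralis FLuc activity quantified from luminescence images.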
# [7] = qHTS assay to identify small molecule agonists of the constitutive androstane receptor (CAR) signaling pathway - cell viability counter screen (AID 1224836); note: nearly all actives have a fitted effect of over 45% in size
# Method in brief: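 Cell viability multiplexed with the CAR agonist screen: CellTiter-Fluor fluorescence after 23 hr at 37 C. HepG2-CYP2B6-hCAR cells got compounds at 15 concentrations with PK11195 at 0.75 uM final.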
# [8] = qHTS assay to identify small molecule antagonists of the constitutive androstane receptor (CAR) signaling pathway - cell viability counter screen (AID 1224837); note: nearly all actives have a fitted effect of over 45% in size; note: potency is the fitted concentration of half-maximal effect
# Method in brief: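 To flag cytotoxic false antagonists, HepG2 hCAR/CYP2B6-2.2kb cells were treated 23 hr with 15-concentration compound series and 50 nM CITCO at 37 C/5% CO2; CellTiter-Fluor fluorescence was the measured end point.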
# [9] = biological target: Nuclear receptor subfamily 1 group I member 3 (Homo sapiens) (UniProt Q14994); experiment: qHTS assay to identify small molecule antagonists of the constitutive androstane receptor (CAR) signaling pathway (AID 1224838);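 note: HepG2 cells stably expressing hCAR with CYP2B6 luciferase reporter stimulated by CITCO; nearly all actives have a fitted effect of over 40% in size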
# Sequence of Nuclear receptor subfamily 1 group I member 3 (Homo sapiens) (Q14994 whole entry, looked up): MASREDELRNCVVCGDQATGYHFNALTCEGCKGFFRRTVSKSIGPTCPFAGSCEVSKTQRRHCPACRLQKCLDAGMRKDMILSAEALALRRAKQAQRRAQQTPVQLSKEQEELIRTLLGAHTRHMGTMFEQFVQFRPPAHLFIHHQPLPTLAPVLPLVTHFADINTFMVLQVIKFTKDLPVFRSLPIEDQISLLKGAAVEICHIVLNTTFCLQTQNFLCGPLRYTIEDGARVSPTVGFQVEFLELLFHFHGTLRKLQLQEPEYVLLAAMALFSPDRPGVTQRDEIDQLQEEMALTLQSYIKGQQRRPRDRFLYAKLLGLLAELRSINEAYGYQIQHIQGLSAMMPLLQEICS
# Method in brief: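 Human hepatoma HepG2 cells expressing hCAR and a CYP2B6 promoter (2.2 kb) luciferase construct; compound titration (15 points) with 50 nM CITCO final, 24 h at 37 C/5% CO2; luminescence via ONE-Glo after 30 min at room temperature.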
# [10] = qHTS assay to identify small molecule antagonists of the estrogen related receptor signaling pathway with the pleiotropic PPARgamma coactivator (PGC) from Tox21 10K library - cell viability counter screen (AID 1224840; active = well fitted cell-killing curve with a large enough effect in the repeat runs, not every such curve was filed as active; note: nearly all actives have a fitted effect of over 40% in size; note: potency is the fitted concentration of half-maximal effect)
# Method in brief: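 Seeded PGC/ERR cells (2,000/well, 6 h, 37 C/5% CO2) get compound by pin tool; 17.5 h incubation at 37 C; CellTiter-Fluor added, 30 min, fluorescence measured.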
# [11] = biological target: Thyrotropin receptor (Homo sapiens) (UniProt P16473); experiment: qHTS assay to identify small molecule agonists of the thyroid stimulating hormone receptor (TSHR) signaling pathway (AID 1224843; calls by dose curve; note: nearly all actives have a fitted effect of over 45% in size; note: potency is the fitted concentration of half-maximal effect)
# Sequence of Thyrotropin receptor (Homo sapiens) (P16473 whole entry, looked up): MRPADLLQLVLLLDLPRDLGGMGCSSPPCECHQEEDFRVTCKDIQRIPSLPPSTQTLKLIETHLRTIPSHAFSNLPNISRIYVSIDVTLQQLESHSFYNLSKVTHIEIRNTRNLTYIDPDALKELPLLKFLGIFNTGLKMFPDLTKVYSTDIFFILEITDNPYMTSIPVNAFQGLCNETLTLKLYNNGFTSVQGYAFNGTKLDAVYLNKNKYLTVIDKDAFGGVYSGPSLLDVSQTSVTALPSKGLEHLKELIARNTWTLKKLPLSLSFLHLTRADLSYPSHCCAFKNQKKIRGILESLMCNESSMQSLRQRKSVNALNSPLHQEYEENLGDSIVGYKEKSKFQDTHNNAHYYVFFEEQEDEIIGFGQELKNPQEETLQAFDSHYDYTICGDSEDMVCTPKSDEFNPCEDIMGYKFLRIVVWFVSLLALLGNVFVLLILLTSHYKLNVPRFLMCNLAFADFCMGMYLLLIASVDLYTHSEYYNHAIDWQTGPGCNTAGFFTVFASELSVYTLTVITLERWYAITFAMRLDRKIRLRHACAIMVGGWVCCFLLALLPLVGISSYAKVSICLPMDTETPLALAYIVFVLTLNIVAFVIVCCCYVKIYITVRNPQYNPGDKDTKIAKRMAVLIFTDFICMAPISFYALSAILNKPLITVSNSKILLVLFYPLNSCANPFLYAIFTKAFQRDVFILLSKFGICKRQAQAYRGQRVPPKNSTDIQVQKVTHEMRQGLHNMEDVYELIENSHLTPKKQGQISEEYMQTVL
# Method in brief: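 Using 15 concentrations per compound in triplicate, cAMP production was monitored in TSHR-HEK293 cells after 30 min compound incubation at RT; HTRF reagents followed, with fluorescence intensity recorded after 1 h.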
# [12] = qHTS assay to identify small molecule antagonists of the estrogen related receptor signaling pathway with the pleiotropic PPARgamma coactivator (PGC) from Tox21 10K library (AID 1224841; call rule not given here; note: actives are mostly falling curves and most rising ones were filed inactive; nearly all actives have a fitted effect of over 50% in size; note: potency is the fitted concentration of half-maximal effect)
# Method in brief: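 Test chemicals dissolved in DMSO were applied to pre-incubated (6 h) PGC/ERR cells at 2,000 cells/well for an 18 h, 37 C treatment; reporter luminescence was then read using One-Glo.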
# [13] = qHTS assay to identify small molecule agonists of the estrogen related receptor signaling pathway with the pleiotropic PPARgamma coactivator (PGC) from Tox21 10K library (AID 1224842); note: nearly all actives have a fitted effect of over 15% in size; note: potency is the fitted concentration of half-maximal effect
# Method in brief: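 PGC/ERR reporter cells (NTP line) were seeded 2,000 per well, rested 6 h at 37 C/5% CO2, then pin-dosed with compounds in DMSO for 18 h at 37 C; luciferase read by One-Glo luminescence after 30 min at room temperature.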
# [14] = biological target: Nuclear receptor subfamily 1 group I member 3 (Homo sapiens) (UniProt Q14994); experiment: qHTS assay to identify small molecule agonists of the constitutive androstane receptor (CAR) signaling pathway (AID 1224839); note: nearly all actives have a fitted effect of over 15% in size; note: potency is the fitted concentration of half-maximal effect;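 for activation: HepG2 cells stably carrying human CAR and a CYP2B6 luciferase reporter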
# Method in brief: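 Luminescent ONE-Glo read-out after 24 hr, 37 C exposure of double-stable HepG2-CYP2B6-hCAR reporter cells to a 15-point compound series, in the presence of 0.75 uM PK11195 (final).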
compound,measurement,setting,value
NC[C@H]1O[C@H](O[C@H]2[C@H](O[C@@H]3O[C@H](CO)[C@@H](O)[C@H]3O)C(O)[C@H](N)C[C@@H]2N)[C@H](N)[C@@H](O)[C@@H]1O (some centres not stated),"activity change, negative = cytotoxicity",[1],3% [at 6.97 µM] (inactive)
same,"activity change, negative = cytotoxicity",[2],-0.449% [at 8.39 µM] (inactive)
same,"activity, negative = inhibition",[3],-17.9% [at 8.39 µM] (inactive)
same,activation,[4],-3.22% [at 8.36 µM] (inactive)
same,"viability change, negative = cytotoxic",[5],2.75% [at 8.39 µM] (inactive)
same,"activity change, negative = inhibition",[6],6.81% [at 10.5 µM] (inactive)
same,"viability change, negative = cytotoxic",[7],0.325% [at 8.39 µM] (inactive)
same,"activity change, negative = cytotoxicity",[8],3.7% [at 8.39 µM] (inactive)
same,"activity, negative = inhibition",[9],-13% [at 8.39 µM] (inactive)
same,"viability change, negative = cytotoxic",[10],0.247% [at 8.39 µM] (inactive)
same,activation,[11],-0.16% [at 8.39 µM] (inactive)
Cc1ccc(C)cc1,Potency,[1],inactive
same,Potency,[2],inactive
same,Potency,[3],inactive
same,Potency,[4],inactive
same,Potency,[5],inactive
same,Potency,[6],inactive
same,Potency,[7],inactive
same,Potency,[8],inactive
same,Potency,[10],inactive
same,Potency,[12],inactive
same,Potency,[13],inactive
CCC(=O)C(=O)CC,Potency,[1],inactive
same,Potency,[2],inactive
same,Potency,[3],inactive
same,Potency,[4],inactive
same,Potency,[5],inactive
same,Potency,[6],inactive
same,Potency,[7],inactive
same,Potency,[8],inactive
same,Potency,[14],inactive
same,Potency,[10],inactive
same,Potency,[12],inactive
same,Potency,[11],inactive
COc1cc(/C=C/c2ccccc2)oc(=O)c1,Potency,[1],inactive
same,Potency,[2],inactive
same,Potency,[3],inactive
same,Potency,[4],0.564 µM (active)
same,Potency,[6],7.35 µM (active)
same,Potency,[7],inactive
same,Potency,[8],inactive
same,Potency,[9],inactive
same,Potency,[14],7.96 µM (active)
same,Potency,[10],inactive
same,Potency,[12],inactive
same,Potency,[13],5.64 µM (active)
same,Potency,[11],inactive
O=C(Oc1ccccc1)Oc1ccccc1,Potency,[1],inactive
same,Potency,[2],inactive
same,Potency,[3],inactive
same,Potency,[4],inactive
same,Potency,[5],inactive
same,Potency,[6],31.6 µM (active)
same,Potency,[7],inactive
same,Potency,[8],inactive
same,Potency,[10],inactive
same,Potency,[11],inactive
FC(F)(F)c1cccc(Cl)c1,Potency,[1],inactive
same,Potency,[2],inactive
same,Potency,[3],inactive
same,Potency,[4],inactive
same,Potency,[5],inactive
same,Potency,[6],inactive
same,Potency,[7],inactive
same,Potency,[9],inactive
same,Potency,[14],inactive
same,Potency,[10],inactive
same,Potency,[11],inactive
COC(=O)c1ccccc1OC,Potency,[1],inactive
same,Potency,[2],inactive
same,Potency,[3],inactive
same,Potency,[4],inactive
same,Potency,[5],inactive
same,Potency,[6],inactive
same,Potency,[7],inactive
same,Potency,[8],inactive
same,Potency,[10],inactive
same,Potency,[12],inactive
same,Potency,[13],inactive
same,Potency,[11],inactive
CCCC(=O)OC(C)(C)Cc1ccccc1,Potency,[1],inactive
same,Potency,[2],inactive
same,Potency,[3],inactive
same,Potency,[4],inactive
same,Potency,[5],inactive
same,Potency,[7],inactive
same,Potency,[8],inactive
same,Potency,[9],inactive
same,Potency,[14],inactive
same,Potency,[10],inactive
Cc1c(N)cccc1C(F)(F)F,Potency,[1],inactive
same,Potency,[2],inactive
same,Potency,[3],inactive
same,Potency,[4],inactive
same,Potency,[5],inactive
same,Potency,[6],inactive
same,Potency,[7],inactive
same,Potency,[8],inactive
same,Potency,[10],inactive
same,Potency,[12],inactive
same,Potency,[13],inactive
same,Potency,[11],inactive
C#CC1(O)CC[C@H]2[C@@H]3CCC4=CCCC[C@@H]4[C@H]3CC[C@@]21C (some centres not stated),Potency,[1],24.5 µM (active) and 21.3 µM (active)
same,Potency,[2],54.5 µM (active) and 26.6 µM (active)
same,Potency,[3],48.6 µM (active) and 23.7 µM (active)
same,Potency,[4],inactive
same,Potency,[5],54.5 µM (active)
same,Potency,[6],inactive
same,Potency,[7],inactive
same,Potency,[8],inactive
same,Potency,[10],33.5 µM (active)
same,Potency,[12],inactive
same,Potency,[13],inactive
same,Potency,[11],19.3 µM (active)
CCCCCCOC(=O)C(C)CC (configuration not stated),Potency,[1],inactive
same,Potency,[2],inactive
same,Potency,[3],inactive
same,Potency,[4],inactive
same,Potency,[5],inactive
same,Potency,[6],inactive
same,Potency,[7],inactive
same,Potency,[9],inactive
same,Potency,[14],inactive
same,Potency,[10],inactive
same,Potency,[12],inactive
same,Potency,[13],inactive
same,Potency,[11],inactive
Cc1c2ccccc2c(C)c2c1ccc1ccccc12,Potency,[1],19.3 µM (active) and 19.5 µM (active)
same,Potency,[2],inactive
same,Potency,[3],inactive
same,Potency,[4],54.5 µM (active)
same,Potency,[5],27 µM (active) and 54.5 µM (active)
same,Potency,[6],19.8 µM (active) and 31.7 µM (active)
same,Potency,[8],54.5 µM (active)
same,Potency,[9],inactive
same,Potency,[14],5.39 µM (active) and 9.69 µM (active)
same,Potency,[10],53.9 µM (active) and 27.3 µM (active)
same,Potency,[12],34.4 µM (active)
same,Potency,[13],24.1 µM (active) and inactive
same,Potency,[11],27 µM (active) and 24.3 µM (active)
CCCNCCC,Potency,[1],inactive
same,Potency,[2],inactive
same,Potency,[3],inactive
same,Potency,[4],inactive
same,Potency,[5],inactive
same,Potency,[6],inactive
same,Potency,[7],inactive
same,Potency,[9],inactive
same,Potency,[14],inactive
same,Potency,[10],inactive
same,Potency,[11],inactive
O=S(=O)(O)c1ccccc1/C=C/c1ccc(-c2ccc(/C=C/c3ccccc3S(=O)(=O)O)cc2)cc1,Potency,[1],inactive
same,Potency,[2],inactive
same,Potency,[3],inactive
same,Potency,[4],inactive
same,Potency,[5],inactive
same,Potency,[6],57.2 µM (active)
same,Potency,[9],inactive
same,Potency,[14],inactive
same,Potency,[10],inactive
same,Potency,[12],inactive
same,Potency,[13],inactive
same,Potency,[11],inactive
Cc1c(C)c2c(c(C)c1OC(=O)c1cccnc1)CC[C@@](C)(CCC[C@H](C)CCC[C@H](C)CCCC(C)C)O2,Potency,[1],inactive
same,Potency,[2],inactive
same,Potency,[3],inactive
same,Potency,[4],inactive
same,Potency,[5],inactive
same,Potency,[6],inactive
same,Potency,[7],inactive
same,Potency,[8],inactive
same,Potency,[10],inactive
same,Potency,[12],inactive
same,Potency,[13],inactive
same,Potency,[11],inactive
CC(CO)Oc1ccccc1 (configuration not stated),Potency,[1],inactive
same,Potency,[2],inactive
same,Potency,[3],inactive
same,Potency,[4],inactive
same,Potency,[5],inactive
same,Potency,[6],inactive
same,Potency,[7],inactive
same,Potency,[8],inactive
same,Potency,[10],inactive
same,Potency,[11],inactive
CCCCCCCCCCCC(=O)OCC(C)OC(=O)CCCCC(=O)O (configuration not stated),Potency,[1],inactive
same,Potency,[2],inactive
same,Potency,[3],inactive
same,Potency,[4],inactive
same,Potency,[5],inactive
same,Potency,[6],inactive
same,Potency,[7],inactive
same,Potency,[8],inactive
same,Potency,[9],inactive
same,Potency,[14],inactive
same,Potency,[10],inactive
same,Potency,[11],inactive
